This note sets out measurements from the antibiotic and cytotoxicity screens of Wong et al. (2023).

The campaign covered roughly 39,000 compounds. About 3,300 (8.5%) were called active. This is one part of a sample in which actives are shown more often than they occur.

In this test the test system is HepG2. Kind of test: cytotoxicity call (relative viability < 0.9). Conditions: 10 µM.
For `CSc1ccc2cc(CN(C[C@H]3CCCO3)C(=O)c3ccco3)c(N(C)Cc3csc(C)n3)nc2c1`, the cytotoxicity call was “inactive”.
Consider `C[C@@H]1CN([C@@H](C)CO)C(=O)c2cc(NC(=O)Cc3ccccc3)ccc2O[C@@H]1CN(C)S(=O)(=O)c1ccccc1`, for which the cytotoxicity call is “inactive”.
On to `C[C@@H]1CN([C@H](C)CO)C(=O)c2cccc(NC(=O)c3cnccn3)c2O[C@H]1CN(C)CC1CCCCC1`, for which the cytotoxicity call is “inactive”.
Take `C=CC[C@@H](CC(=O)N(CCO)Cc1ccccc1)C(=O)NC[C@@H](OC(=O)[C@@H](CC=C)Cc1ccc(F)cc1)c1ccccc1`: the cytotoxicity call is “inactive”.
Regarding `NCCN1C(=O)c2[nH]nc(-c3ccccc3)c2[C@H]1c1ccccc1`, the cytotoxicity call is “active”.
As for `C[C@@H]1CN([C@H](C)CO)C(=O)c2cccc(NC(=O)c3ccncc3)c2O[C@H]1CN(C)Cc1ccncc1`, the cytotoxicity call is “inactive”.
On to `NCc1csc2c1CCCC2`, for which the cytotoxicity call was “inactive”.
For `C[C@@H]1CN([C@@H](C)CO)C(=O)c2cccc(NC(=O)Nc3ccc(F)cc3)c2O[C@H]1CN(C)Cc1ccc(Oc2ccccc2)cc1` the value was “inactive”; for `C[C@@H]1CN([C@H](C)CO)C(=O)c2cccc(NC(=O)Nc3ccc4c(c3)OCO4)c2O[C@@H]1CN(C)Cc1ccc(C(=O)Nc2ccccc2N)cc1`, “inactive”; for `CCC(=O)n1ccc(C(=O)N2CCOCC2)n1`, “inactive”.
In the case of `O=c1c(O)cccc2cc(O)c(O)c(O)c12`, the cytotoxicity call was “inactive”.
Consider `O=C(C[C@H]1CC[C@H]2NC[C@@H](O)COC[C@@H]2O1)NCCN1CCCC1`, for which the cytotoxicity call was “inactive”.
With `COc1ccc2c3c([nH]c2c1)[C@H](CO)N(C[C@]13CCN(CC1)C(=O)c1ccccc1F)C(=O)Nc1ccccc1F`, the cytotoxicity call was “inactive”.
Regarding `Cc1cc(=O)n2ncnc2n1CC(=O)NN`, the cytotoxicity call was “inactive”.
Take `COc1ccccc1C#Cc1cnc2c(c1)C(=O)N([C@H](C)CO)C[C@@H](C)[C@H](CN(C)S(=O)(=O)c1cn(C)cn1)O2`: the cytotoxicity call was “active”.
On to `CC(C)NC(=O)Nc1ccc2c(c1)C(=O)N([C@@H](C)CO)C[C@@H](C)[C@H](CN(C)Cc1ccc(C(F)(F)F)cc1)OCCCC[C@H](C)O2`, for which the cytotoxicity call is “inactive”.
Take `C[C@@H]1CN([C@@H](C)CO)C(=O)c2cccc(NC(=O)CCCCCC(=O)Nc3ccccc3N)c2O[C@H]1CN(C)C(=O)Nc1ccccc1`: the cytotoxicity call is “inactive”.
For the compound `Nc1nc(Nc2ccccc2)nc2c1ncn2[C@@H]1O[C@H](CO)[C@@H](O)[C@H]1O`, the cytotoxicity call was “inactive”.
Regarding `Cc1ccc(S(=O)(=O)Nc2ccc3c(c2)C(=O)N([C@H](C)CO)C[C@@H](C)[C@@H](CN(C)S(=O)(=O)c2ccc(C)cc2)OCCCC[C@@H](C)O3)cc1`, the cytotoxicity call is “inactive”.
For `COc1ccc(NC(=O)Nc2cccc3c2O[C@H](CN(C)Cc2ccc(C(F)(F)F)cc2)[C@@H](C)CN([C@@H](C)CO)C3=O)cc1` the value was “inactive”; for `C[C@H](CO)N1C[C@H](C)[C@@H](CN(C)C(=O)Nc2ccc(C(F)(F)F)cc2)Oc2ccc(NC(=O)Cc3cn(C)c4ccccc34)cc2CC1=O`, “inactive”.
With `C[C@@H]1CN([C@H](C)CO)C(=O)c2cccc(NC(=O)c3cnccn3)c2O[C@@H]1CN(C)S(=O)(=O)c1ccc(Cl)cc1`, the cytotoxicity call is “inactive”.
For `C[C@H]1CCCCO[C@@H](CN(C)S(=O)(=O)c2ccc(F)cc2)[C@@H](C)CN([C@@H](C)CO)C(=O)c2cc(NC(=O)Nc3ccc(F)cc3)ccc2O1`, the cytotoxicity call was “inactive”.
Under `COC(=O)Nc1nc2cc(C(=O)c3ccccc3)ccc2[nH]1` stands “active”.
As for `O[C@H]1CCN(c2nccs2)C1`, the cytotoxicity call is “inactive”.
`COc1c(O)cc2c(c1O)C1OC(CO)C(O)C(O)C1OC2=O` (centres undefined): the cytotoxicity call is “inactive”.
Consider `C[C@@H]1CN([C@H](C)CO)C(=O)c2cc(NC(=O)Nc3ccc(C(F)(F)F)cc3)ccc2O[C@@H](C)CCCCO[C@@H]1CN(C)C(=O)C1CCCCC1`, for which the cytotoxicity call was “active”.
Under `CC(C)NC(=O)N(C)C[C@@H]1Oc2ccc(NC(=O)C3CCCCC3)cc2CC(=O)N([C@@H](C)CO)C[C@H]1C` stands “inactive”.
Under `Cc1cc(=O)n(CNC(=O)c2ccco2)cn1` stands “inactive”.
As for `C[C@@H]1CN([C@@H](C)CO)S(=O)(=O)c2ccc(C#Cc3ccncc3)cc2O[C@H]1CN(C)C(=O)C1CCC1`, the cytotoxicity call is “active”.
Take `CO[C@@H]1CN(C)C(=O)c2cc(NC(=O)NC3CCCCC3)ccc2OC[C@@H](C)N(CCc2ccccc2)C[C@H]1C`: the cytotoxicity call is “active”.
In the case of `C[C@@H]1CCCCO[C@@H](CN(C)Cc2ccncc2)[C@@H](C)CN([C@@H](C)CO)C(=O)c2cc(NC(=O)Nc3ccc(C(F)(F)F)cc3)ccc2O1`, the cytotoxicity call was “inactive”.
For the compound `C=CC[C@H](CC(=O)NCCO)C(=O)NC[C@@H](OC(=O)[C@@H](CC=C)CC(=O)OC(C)(C)C)c1ccccc1`, the cytotoxicity call is “inactive”.
For the compound `O=C(C[C@@H]1CC[C@@H]2[C@H](COC[C@H](O)CN2S(=O)(=O)c2ccc(Cl)cc2)O1)N1CCc2ccccc2C1`, the cytotoxicity call is “inactive”.
Turning to `COc1ccc(S(=O)(=O)Nc2ccc3c(c2)C(=O)N([C@H](C)CO)C[C@@H](C)[C@H](CN(C)CC2CCCCC2)OCCCC[C@@H](C)O3)cc1`, the cytotoxicity call is “inactive”.
